Test results taken from PubChem BioAssay (NCATS).
Inconclusive results are not listed. A number with no mark means an inactive call. The source made the active and inactive calls. Calls follow the shape of the dose curve; as a rule, active = well fitted cell-killing curve with a large enough effect; inconclusive = small, poorly fitted or top-dose-only effect, or effect the other way; inactive = flat fitted curve, though single readings scatter.

test system: Tov-21-G; assay: Primary qHTS to identify gynecologic anti-cancer compounds using libraries of approved drugs and bioactive compounds (AID 1345084); settings: Gynecologic cancer cell panel viability, ATPlite luminescence, 48 h; series mostly up to 57.5 µM; activity change, negative = cytotoxicity: at the top concentration; also: nearly all actives have a fitted effect of over 55% in size
Outline: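 In this quantitative HTS, cell killing is estimated from loss of ATP-dependent luciferase light. Cells see five compound concentrations over a 48 h exposure.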
% is scaled to controls: 0 for no effect and ±100 for the full control effect; potency is read from the fitted curve at half-maximal effect.

Compound | Potency | activity change, negative = cytotoxicity
Cc1cc(-c2nc3cc(F)ccc3s2)ccc1NC(=O)[C@@H](N)CCCCN | 14.1 µM (active) | 
Cc1ccccc1CN1CCn2c1nc1c(c2=O)CN(Cc2ccccc2)CC1 |  | 7.58%
C=C(C)C(=O)O[C@H]1/C(C=O)=C\CC/C(CO)=C/[C@H]2OC(=O)C(=C)[C@@H]2[C@@H]1OC |  | -6.58% [at 38.5 µM]
C[C@@H]1CC[C@]2(C(=O)O)CC[C@]3(C)C(=CCC4[C@@]5(C)CC[C@H](O)[C@](C)(C(=O)O)C5CC[C@]43C)C2[C@]1(C)O (some centres undefined) |  | -4.24% [at 25.3 µM]
COc1ccnc(CS(=O)c2nc3cc(OC(F)F)ccc3[nH]2)c1OC (centres undefined) |  | -2.38%
COc1ccc(-c2cnc3c(-c4cccc5ncccc45)cnn3c2)cc1 |  | -2.29%
CC(C)(C)OC(=O)c1ncn2c1C(C)(C)Nc1ccccc1-2 |  | 5.77%
CN1CCN(C(=O)CN[C@@H]2C[C@H]2c2ccc(OCc3ccccc3)cc2)CC1 |  | -29.8%
CC(=O)OC/C(=C/C(=O)O)CC[C@@H]1C(C=O)=CC[C@@H]2C(C)(C)CCC[C@@]12C |  | -1.22% [at 38.5 µM]
O=C(COc1ccc2ccccc2c1Br)Nc1cccnc1 |  | 5.4%
O=C(Nc1ccc2[nH]c(=O)oc2c1)C(=O)N1CCC(Cc2ccc(F)cc2)CC1 |  | 0.745%
CC(=O)OC[C@]12[C@H](OC(C)=O)C(=O)[C@@H]3[C@@H](O)[C@@]14O[C@@]3(C)COC(=O)c1cccnc1[C@@H](C)[C@H](C)C(=O)O[C@@H]([C@H](O)[C@@H]2OC(C)=O)[C@]4(C)O |  | -2.16% [at 25.3 µM]
CCOc1ccc(-n2c(C(C)N(Cc3cccnc3)C(=O)Cc3ccc(F)c(C(F)(F)F)c3)nc3ncccc3c2=O)cc1 (centres undefined) |  | -0.0058%
C=C1C(=O)OC2/C=C(\CO)CC/C=C(\C=O)C(O)C(OC(=O)C(C)CC)C12 (centres undefined) |  | -27.6% [at 38.5 µM]
Cc1ccc(N2CCN(S(=O)(=O)N3CCCCC3)CC2)c(C)c1 |  | 11.2%
C1=C/COCc2cc(ccc2OCCN2CCCC2)Nc2nccc(n2)-c2cccc(c2)COC/1 | 10 µM (active) | 
Cn1ncnc1[C@@H]1c2n[nH]c(=O)c3cc(F)cc(c23)N[C@H]1c1ccc(F)cc1 |  | -12.7%
O=C(Cc1c(F)cccc1F)Nc1cc(OCc2ccc(Cl)cc2)ccn1 |  | 2.14%
CCOc1ccc(-n2c([C@@H](C)N(Cc3cccnc3)C(=O)Cc3ccc(OC(F)(F)F)cc3)nc3ncccc3c2=O)cc1 |  | 22.1%
C=C(C)C1=C[C@@]2(C)C(=CC1=O)CC[C@@H](O)[C@@H]2C |  | -3.85%

Compound | Potency | activity change, negative = cytotoxicity
C=C1/C(=C/C=C2\CCC[C@]3(C)[C@@H]([C@H](C)/C=C/[C@H](O)C4CC4)CC[C@@H]23)C[C@@H](O)C[C@@H]1O |  | -1.1%
CC(C)(C)c1ccc(C(=O)Nc2cc(Cl)c(Br)cc2C(=O)O)cc1 |  | -13.4%
COc1c(C(O)CC(C)C)ccc2c1C(=O)OCc1cc(C)cc(O)c1O2 (centres undefined) |  | 0.741% [at 38.5 µM]
O=C(NCC1(c2nc(-c3ccccc3)cs2)CCOCC1)c1cccc(-c2noc(C(F)(F)F)n2)c1 |  | 14.9%
C/C=C/C=C/c1cc2c(C=O)c(O)c(CC=C(C)C)cc2o1 |  | -1.04%
Cc1ccc(N2CCN(CCC3NC(=O)c4ccccc43)CC2)cc1C (centres undefined) |  | 13.5%
CC(C)NC(=O)N1CC[C@H](N=C2Nc3cc(F)ccc3N(CC(F)F)c3ccc(Cl)cc32)C1 |  | -31.2% [at 11.6 µM]
COc1ccc(CCO[C@@H]2O[C@H](CO[C@H]3OC[C@](O)(CO)[C@H]3O)[C@@H](OC(=O)/C=C/c3ccc(O)c(O)c3)[C@H](O[C@@H]3O[C@@H](C)[C@H](O)[C@@H](O)[C@H]3O)[C@H]2O)cc1OC |  | -7.61% [at 25.3 µM]
CC(=O)OC1CC(C)C2(CCC3(CC(=O)OC3O)O2)C2(C)CCCC(C)(C)C12 (centres undefined) |  | 1.78% [at 25.3 µM]
Cc1noc(-c2ccc(-c3ccc(CC(=O)O)cc3)cc2)c1NC(=O)O[C@H](C)c1ccccc1Cl |  | 6.13%
CN1CCN(c2ccc(-c3cccc(CN4CCOCC4)c3)cc2NC(=O)c2c[nH]c(=O)cc2C(F)(F)F)CC1 |  | -0.0244% [at 38.5 µM]
COc1cc(N(C)CCN(C)C)c(N)cc1Nc1nccc(-c2cn(C)c3ccccc23)n1 |  | -3.37%
C=C1/C(=C/C=C2\CCC[C@@]3(C)C2CCC3[C@H](C)/C=C/[C@@H](O)C2CC2)C[C@@H](O)C[C@@H]1O (some centres undefined) |  | 10.3%
CC(C)C(C)C(O)C1CC23CC(=O)C4(O)C(=C2CCC3C1C)C=CC1(O)CC(O)CCC14C (centres undefined) |  | -0.0818% [at 25.3 µM]
O=C(NCC1CCN(Cc2cccc(Cl)c2)CC1)[C@@H]1CCCN(c2ncnc3c2nc2n3CCCC2)C1 |  | 0.773%
C=CC1(C)CC(O)C(C(=C)C(=O)OC)C(O)C1C(=C)CO (centres undefined) |  | -6.73%
C=C[C@](C)(O)CC[C@H]1C(C)=CC(=O)[C@H]2C(C)(C)CCC[C@]12C |  | 12.2%
Cn1c(SCC(=O)N2CCC[C@H]2C(=O)Nc2ccccc2-c2ccccc2)nc2ccccc21 |  | 2.59%
Cn1ncc2cc(-c3cnc(N)c(Cl)c3N3CCC4(CCNC4=O)CC3)ccc21 |  | 24.3%
